# Shown is part of a subset that was picked to be rich in the strongest signals.
# B1: GST-Gap1 (Streptococcus parasanguinis), A1C3L5 (protein)
# chain: MFYFVPSWYNGQRQWYYDTPWWFRVKNRMTFDDSVNQVKMFLQGQEEIGLMILNYQPQLRYFLHKQNIFGIYYWSFFDDIQNITRSYTKIIHLKDLNWPEGCEFLYSPFAVVVRLKGEIFAIVNYAEDGNLHSVSFQKNGKVTKDYIFDDRGFLSSILYYDIDERPLYQDYLNINGVWQVREFLKKENDPTPILMINDFSDQTFSKKYYNGWEELIKERLAIFQNNHVENEDVFVLASDTQHNQLVSSIFKEHRKIYSFFGNRFNLENLGQDRISINDATFLVVDTEKNEELLRKTCENLVFKSIPIVRLSPFDSRLRLGHSQTVKEQIIYFHIDNIELDELYSVIAIILELMTLHLDIELRIVTFRQDFQLDLLKTWIIDFIKTNHFEDLLFKQISEGENEIEDEGEIELSRIAMECFTNENQIIKCLDTARLVIDLGIEPDLYTQIASISAGIPQINRVSSDYVIHQKNGLVISDISKLSSAIEFYFDGLFNWNEALIYAVRKMSDYTSGKILKQWKGMLKKK
# Assays:
# Assay in all cases: glycan array binding signal (z-score within array); higher = stronger binding
# Conditions in all cases: glycan notation: IUPAC condensed, linker removed
# [1] = target: GalNAc(b1-3)Gal(a1-4)Gal(b1-4)GlcNAc
# Procedure, shortened: (§1)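 Glycan array data were curated from 3228 arrays in the Consortium for Functional Glycomics database and kept only where the protein sequence was available. Glycan names were converted to IUPAC-condensed notation, and columns mapping to the same glycan were averaged. The binding signal is a within-array Z-score, averaged across arrays of the same protein sequence at different concentrations or buffers and across linkers. Negative Z-scores can be read as non-binding.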
# GalNAc(b1-4)GlcNAc = target: GalNAc(b1-4)GlcNAc
# Procedure, shortened: as §1
# GlcA(b1-3)GlcNAc = target: GlcA(b1-3)GlcNAc
# Procedure, shortened: as §1
# [2] = target: GlcNAc(b1-3)Gal(b1-4)GlcNAc(b1-2)Man(a1-3)[GlcNAc(b1-3)Gal(b1-4)GlcNAc(b1-2)Man(a1-6)]Man(b1-4)GlcNAc(b1-4)GlcNAc
# Procedure, shortened: as §1
# [3] = target: GlcNAc(b1-3)Gal(b1-4)GlcNAc(b1-3)Gal(b1-4)GlcNAc(b1-3)Gal(b1-4)GlcNAc(b1-2)Man(a1-3)[GlcNAc(b1-3)Gal(b1-4)GlcNAc(b1-3)Gal(b1-4)GlcNAc(b1-3)Gal(b1-4)GlcNAc(b1-2)Man(a1-6)]Man(b1-4)GlcNAc(b1-4)[Fuc(a1-6)]GlcNAc
# Procedure, shortened: as §1
# [4] = target: GlcNAc(b1-3)Gal(b1-4)GlcNAc(b1-3)Gal(b1-4)GlcNAc(b1-3)Gal(b1-4)GlcNAc(b1-3)Gal(b1-4)GlcNAc(b1-2)Man(a1-3)[GlcNAc(b1-3)Gal(b1-4)GlcNAc(b1-3)Gal(b1-4)GlcNAc(b1-3)Gal(b1-4)GlcNAc(b1-3)Gal(b1-4)GlcNAc(b1-2)Man(a1-6)]Man(b1-4)GlcNAc(b1-4)GlcNAc
# Procedure, shortened: as §1
# [5] = target: GlcNAc(b1-3)Gal(b1-4)GlcNAc(b1-3)Gal(b1-4)GlcNAc(b1-3)Gal(b1-4)GlcNAc(b1-3)Gal(b1-4)GlcNAc(b1-2)Man(a1-3)[GlcNAc(b1-3)Gal(b1-4)GlcNAc(b1-3)Gal(b1-4)GlcNAc(b1-3)Gal(b1-4)GlcNAc(b1-3)Gal(b1-4)GlcNAc(b1-2)Man(a1-6)]Man(b1-4)GlcNAc(b1-4)[Fuc(a1-6)]GlcNAc
# Procedure, shortened: as §1
# [6] = target: GlcNAc(b1-3)Gal(b1-4)GlcNAc(b1-3)Gal(b1-4)GlcNAc(b1-3)Gal(b1-4)GlcNAc(b1-3)Gal(b1-4)GlcNAc(b1-2)[GlcNAc(b1-3)Gal(b1-4)GlcNAc(b1-3)Gal(b1-4)GlcNAc(b1-3)Gal(b1-4)GlcNAc(b1-3)Gal(b1-4)GlcNAc(b1-6)]Man(a1-6)[GlcNAc(b1-3)Gal(b1-4)GlcNAc(b1-3)Gal(b1-4)GlcNAc(b1-3)Gal(b1-4)GlcNAc(b1-3)Gal(b1-4)GlcNAc(b1-2)Man(a1-3)]Man(b1-4)GlcNAc(b1-4)[Fuc(a1-6)]GlcNAc
# Procedure, shortened: as §1
# GlcNAc(b1-3)Man = target: GlcNAc(b1-3)Man
# Procedure, shortened: as §1
# MurNAc(b1-4)GlcNAc = target: MurNAc(b1-4)GlcNAc
# Procedure, shortened: as §1
# [7] = target: Neu5Ac(a2-3)Gal(b1-3)GalNAc(b1-4)[Neu5Ac(a2-8)Neu5Ac(a2-3)]Gal(b1-4)Glc
# Procedure, shortened: as §1
# [8] = target: Neu5Ac(a2-3)Gal(b1-4)GlcNAc(b1-2)Man(a1-3)[Neu5Ac(a2-3)Gal(b1-4)GlcNAc(b1-2)Man(a1-6)]Man(b1-4)GlcNAc(b1-4)GlcNAc
# Procedure, shortened: as §1
# [9] = target: Neu5Ac(a2-3)Gal(b1-4)GlcNAc(b1-3)Gal(b1-4)GlcNAc(b1-2)Man(a1-3)[Neu5Ac(a2-3)Gal(b1-4)GlcNAc(b1-3)Gal(b1-4)GlcNAc(b1-2)Man(a1-6)]Man(b1-4)GlcNAc(b1-4)GlcNAc
# Procedure, shortened: as §1
# [10] = target: Neu5Ac(a2-3)Gal(b1-4)GlcNAc(b1-3)Gal(b1-4)GlcNAc(b1-3)Gal(b1-4)GlcNAc(b1-2)Man(a1-3)[Neu5Ac(a2-3)Gal(b1-4)GlcNAc(b1-3)Gal(b1-4)GlcNAc(b1-3)Gal(b1-4)GlcNAc(b1-2)Man(a1-6)]GalNAc
# Procedure, shortened: as §1
# [11] = target: Neu5Ac(a2-3)Gal(b1-4)GlcNAc(b1-3)Gal(b1-4)GlcNAc(b1-6)[Gal(b1-3)]GalNAc
# Procedure, shortened: as §1
# [12] = target: Neu5Ac(a2-3)Gal(b1-4)[Fuc(a1-3)]GlcNAc(b1-6)[Gal(b1-3)]GalNAc
# Procedure, shortened: as §1
# [13] = target: Neu5Ac(a2-6)Gal(b1-4)GlcNAc(b1-2)Man(a1-3)[GlcNAc(b1-2)Man(a1-6)]Man(b1-4)GlcNAc(b1-4)GlcNAc
# Procedure, shortened: as §1
# [14] = target: Neu5Ac(a2-6)Gal(b1-4)GlcNAc(b1-2)Man(a1-3)[Neu5Ac(a2-3)Gal(b1-4)GlcNAc(b1-2)Man(a1-6)]Man(b1-4)GlcNAc(b1-4)GlcNAc
# Procedure, shortened: as §1
# [15] = target: Neu5Ac(a2-6)Gal(b1-4)GlcNAc(b1-2)[Neu5Ac(a2-6)Gal(b1-4)GlcNAc(b1-4)]Man(a1-3)[GlcNAc(b1-4)][Neu5Ac(a2-6)Gal(b1-4)GlcNAc(b1-2)[Neu5Ac(a2-6)Gal(b1-4)GlcNAc(b1-6)]Man(a1-6)]Man(b1-4)GlcNAc(b1-4)GlcNAc
# Procedure, shortened: as §1
# [16] = target: Neu5Ac(a2-6)Gal(b1-4)GlcNAc(b1-3)Gal(b1-4)GlcNAc(b1-3)Gal(b1-4)GlcNAc(b1-2)Man(a1-3)[Neu5Ac(a2-6)Gal(b1-4)GlcNAc(b1-3)Gal(b1-4)GlcNAc(b1-3)Gal(b1-4)GlcNAc(b1-2)Man(a1-6)]GalNAc
# Procedure, shortened: as §1
# [17] = target: Neu5Ac(a2-6)Gal(b1-4)GlcNAc6S
# Procedure, shortened: as §1
# [18] = target: Neu5Ac(a2-6)GalNAc(b1-4)GlcNAc6S
# Procedure, shortened: as §1
# [19] = target: Neu5Gc(a2-8)Neu5Ac(a2-3)Gal(b1-4)GlcNAc
# Procedure, shortened: as §1
binder,measurement,setting,value
B1,glycan array binding signal (z-score),[1],0.159
same,glycan array binding signal (z-score),GalNAc(b1-4)GlcNAc,-0.452
same,glycan array binding signal (z-score),GlcA(b1-3)GlcNAc,5.69
same,glycan array binding signal (z-score),[2],0.668
same,glycan array binding signal (z-score),[3],2.14
same,glycan array binding signal (z-score),[4],0.361
same,glycan array binding signal (z-score),[5],-0.16
same,glycan array binding signal (z-score),[6],0.811
same,glycan array binding signal (z-score),GlcNAc(b1-3)Man,-0.28
same,glycan array binding signal (z-score),MurNAc(b1-4)GlcNAc,-0.969
same,glycan array binding signal (z-score),[7],0.39
same,glycan array binding signal (z-score),[8],-1.31
same,glycan array binding signal (z-score),[9],2.28
same,glycan array binding signal (z-score),[10],2.15
same,glycan array binding signal (z-score),[11],-0.747
same,glycan array binding signal (z-score),[12],1.35
same,glycan array binding signal (z-score),[13],-0.335
same,glycan array binding signal (z-score),[14],0.84
same,glycan array binding signal (z-score),[15],-0.54
same,glycan array binding signal (z-score),[16],2.53
same,glycan array binding signal (z-score),[17],0.323
same,glycan array binding signal (z-score),[18],-0.037
same,glycan array binding signal (z-score),[19],-0.655

# Source: the supplement of paper PMC8728848
